Experiments:
Test in all cases: SPOT peptide array binding signal intensity (averaged, normalized) (arbitrary units (background-subtracted, floor 0; scale differs between SH3 domains)); higher = stronger binding of the SH3 domain to the peptide
[1] = biological target: AgAbp1
Procedure: (§1)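 GST-tagged SH3 domains from S. cerevisiae (Sc), A. gossypii (Ag), C. albicans (Ca) and S. pombe (Sp) were incubated at 10 ug/ml overnight at 4 C on cellulose SPOT membranes carrying 292 synthetic 15-mer peptides mined from the S. cerevisiae proteome (cysteines replaced by serines). Binding was detected with anti-GST antibody, HRP secondary and chemiluminescence, quantified with Genespotter, and reported as normalized spot intensities averaged over biological replicates.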

[2] = biological target: AgBbc1
Procedure: as §1

[3] = biological target: AgBem1-D1
Procedure: as §1

[4] = biological target: AgBzz1-D1
Procedure: as §1

[5] = biological target: AgBzz1-D2
Procedure: as §1

[6] = biological target: AgCyk3
Procedure: as §1

[7] = biological target: AgFus1
Procedure: as §1

[8] = biological target: AgHof1
Procedure: as §1

[9] = biological target: AgHse1
Procedure: as §1

[10] = biological target: AgLsb1
Procedure: as §1

[11] = biological target: AgLsb4
Procedure: as §1

[12] = biological target: AgMyo5
Procedure: as §1

[13] = biological target: AgNbp2
Procedure: as §1

[14] = biological target: AgRvs167
Procedure: as §1

[15] = biological target: AgSho1
Procedure: as §1

[16] = biological target: AgSla1-D1-D2
Procedure: as §1

[17] = biological target: AgSla1-D3
Procedure: as §1

[18] = biological target: CaAbp1-D1
Procedure: as §1

[19] = biological target: CaAbp1-D2
Procedure: as §1

[20] = biological target: CaBbc1
Procedure: as §1

[21] = biological target: CaBem1-D1
Procedure: as §1

[22] = biological target: CaBzz1-D1
Procedure: as §1

[23] = biological target: CaBzz1-D2
Procedure: as §1

[24] = biological target: CaCyk3
Procedure: as §1

[25] = biological target: CaFus1
Procedure: as §1

[26] = biological target: CaHof1
Procedure: as §1

[27] = biological target: CaHse1
Procedure: as §1

[28] = biological target: CaLsb1
Procedure: as §1

[29] = biological target: CaLsb4
Procedure: as §1

[30] = biological target: CaMyo5
Procedure: as §1

[31] = biological target: CaNbp2
Procedure: as §1

[32] = biological target: CaRvs167
Procedure: as §1

[33] = biological target: CaRvs167-3
Procedure: as §1

[34] = biological target: CaSho1
Procedure: as §1

[35] = biological target: CaSla1-D1-D2
Procedure: as §1

[36] = biological target: CaSla1-D3
Procedure: as §1

[37] = biological target: ScAbp1
Procedure: as §1

[38] = biological target: ScBbc1
Procedure: as §1

[39] = biological target: ScBem1-D1
Procedure: as §1

[40] = biological target: ScBzz1-D1
Procedure: as §1

[41] = biological target: ScBzz1-D2
Procedure: as §1

[42] = biological target: ScCyk3
Procedure: as §1

[43] = biological target: ScFus1
Procedure: as §1

[44] = biological target: ScHof1
Procedure: as §1

[45] = biological target: ScHse1
Procedure: as §1

[46] = biological target: ScLsb1
Procedure: as §1

[47] = biological target: ScLsb2
Procedure: as §1

[48] = biological target: ScLsb3
Procedure: as §1

[49] = biological target: ScLsb4
Procedure: as §1

[50] = biological target: ScMyo3
Procedure: as §1

[51] = biological target: ScMyo5
Procedure: as §1

[52] = biological target: ScNbp2
Procedure: as §1

[53] = biological target: ScPex13
Procedure: as §1

[54] = biological target: ScRvs167
Procedure: as §1

[55] = biological target: ScSho1
Procedure: as §1

[56] = biological target: ScSla1-D1-D2
Procedure: as §1

[57] = biological target: ScSla1-D3
Procedure: as §1

[58] = biological target: SpAbp1-D1
Procedure: as §1

[59] = biological target: SpBbc1
Procedure: as §1

[60] = biological target: SpBzz1-D1
Procedure: as §1

[61] = biological target: SpBzz1-D2
Procedure: as §1

[62] = biological target: SpCyk3
Procedure: as §1

[63] = biological target: SpHof1
Procedure: as §1

[64] = biological target: SpHof1-2
Procedure: as §1

[65] = biological target: SpHof1-3
Procedure: as §1

[66] = biological target: SpHse1
Procedure: as §1

[67] = biological target: SpLsb1
Procedure: as §1

[68] = biological target: SpLsb4
Procedure: as §1

[69] = biological target: SpMyo1
Procedure: as §1

[70] = biological target: SpNbp2
Procedure: as §1

[71] = biological target: SpPex13
Procedure: as §1

[72] = biological target: SpRvs167
Procedure: as §1

[73] = biological target: SpSla1-D1-D2
Procedure: as §1

[74] = biological target: SpSla1-D3
Procedure: as §1

## RKRRTHLRLPLIRSN
[1]
  SPOT peptide array binding signal intensity: 23
[2]
  SPOT peptide array binding signal intensity: 105
[3]
  SPOT peptide array binding signal intensity: 130
[4]
  SPOT peptide array binding signal intensity: 2
[5]
  SPOT peptide array binding signal intensity: 34.5
[6]
  SPOT peptide array binding signal intensity: 2
[7]
  SPOT peptide array binding signal intensity: 1070
[8]
  SPOT peptide array binding signal intensity: 107
[9]
  SPOT peptide array binding signal intensity: 1100
[10]
  SPOT peptide array binding signal intensity: ≤ 0
[11]
  SPOT peptide array binding signal intensity: 137
[12]
  SPOT peptide array binding signal intensity: 0.5
[13]
  SPOT peptide array binding signal intensity: 63.8
[14]
  SPOT peptide array binding signal intensity: 2.83
[15]
  SPOT peptide array binding signal intensity: 37.5
[16]
  SPOT peptide array binding signal intensity: 29.5
[17]
  SPOT peptide array binding signal intensity: 2.25
[18]
  SPOT peptide array binding signal intensity: 243
[19]
  SPOT peptide array binding signal intensity: 301
[20]
  SPOT peptide array binding signal intensity: 211
[21]
  SPOT peptide array binding signal intensity: 41.5
[22]
  SPOT peptide array binding signal intensity: 73.5
[23]
  SPOT peptide array binding signal intensity: 71
[24]
  SPOT peptide array binding signal intensity: 20
[25]
  SPOT peptide array binding signal intensity: 1220
[26]
  SPOT peptide array binding signal intensity: 0.25
[27]
  SPOT peptide array binding signal intensity: 29.6
[28]
  SPOT peptide array binding signal intensity: ≤ 0
[29]
  SPOT peptide array binding signal intensity: 85
[30]
  SPOT peptide array binding signal intensity: 0.5

## GQYRRTIVIPRRFFT
[1]
  SPOT peptide array binding signal intensity: 24.5
[2]
  SPOT peptide array binding signal intensity: 25.5
[3]
  SPOT peptide array binding signal intensity: 52
[4]
  SPOT peptide array binding signal intensity: 42.5
[5]
  SPOT peptide array binding signal intensity: 21
[6]
  SPOT peptide array binding signal intensity: 42.5
[7]
  SPOT peptide array binding signal intensity: 619
[8]
  SPOT peptide array binding signal intensity: 68
[9]
  SPOT peptide array binding signal intensity: 478
[10]
  SPOT peptide array binding signal intensity: 10
[11]
  SPOT peptide array binding signal intensity: 211
[12]
  SPOT peptide array binding signal intensity: 2.25
[13]
  SPOT peptide array binding signal intensity: 56.5
[14]
  SPOT peptide array binding signal intensity: 14.8
[15]
  SPOT peptide array binding signal intensity: 255
[16]
  SPOT peptide array binding signal intensity: 763
[17]
  SPOT peptide array binding signal intensity: 11
[18]
  SPOT peptide array binding signal intensity: 168
[19]
  SPOT peptide array binding signal intensity: 172
[20]
  SPOT peptide array binding signal intensity: 128
[21]
  SPOT peptide array binding signal intensity: 24.5
[22]
  SPOT peptide array binding signal intensity: 60
[23]
  SPOT peptide array binding signal intensity: 45
[24]
  SPOT peptide array binding signal intensity: 81
[25]
  SPOT peptide array binding signal intensity: 2340
[26]
  SPOT peptide array binding signal intensity: 5
[27]
  SPOT peptide array binding signal intensity: 45.8
[28]
  SPOT peptide array binding signal intensity: 7
[29]
  SPOT peptide array binding signal intensity: 94.5
[30]
  SPOT peptide array binding signal intensity: 46.5
[31]
  SPOT peptide array binding signal intensity: 564
[32]
  SPOT peptide array binding signal intensity: 191
[33]
  SPOT peptide array binding signal intensity: 1390
[34]
  SPOT peptide array binding signal intensity: 1460
[35]
  SPOT peptide array binding signal intensity: 60
[36]
  SPOT peptide array binding signal intensity: 89.8
[37]
  SPOT peptide array binding signal intensity: 71
[38]
  SPOT peptide array binding signal intensity: 2.5
[39]
  SPOT peptide array binding signal intensity: 9
[40]
  SPOT peptide array binding signal intensity: 17.5
[41]
  SPOT peptide array binding signal intensity: 78
[42]
  SPOT peptide array binding signal intensity: 108
[43]
  SPOT peptide array binding signal intensity: 898
[44]
  SPOT peptide array binding signal intensity: 4.75
[45]
  SPOT peptide array binding signal intensity: 995
[46]
  SPOT peptide array binding signal intensity: 10.2
[47]
  SPOT peptide array binding signal intensity: 29
[48]
  SPOT peptide array binding signal intensity: 210
[49]
  SPOT peptide array binding signal intensity: 33
[50]
  SPOT peptide array binding signal intensity: 12.5
[51]
  SPOT peptide array binding signal intensity: 10
[52]
  SPOT peptide array binding signal intensity: 346
[53]
  SPOT peptide array binding signal intensity: 15.2
[54]
  SPOT peptide array binding signal intensity: 69.3
[55]
  SPOT peptide array binding signal intensity: 1020
[56]
  SPOT peptide array binding signal intensity: 205
[57]
  SPOT peptide array binding signal intensity: 54.5
[58]
  SPOT peptide array binding signal intensity: 242
[59]
  SPOT peptide array binding signal intensity: 12.5
[60]
  SPOT peptide array binding signal intensity: 107
[61]
  SPOT peptide array binding signal intensity: 4.5
[62]
  SPOT peptide array binding signal intensity: 21
[63]
  SPOT peptide array binding signal intensity: 186
[64]
  SPOT peptide array binding signal intensity: 50
[65]
  SPOT peptide array binding signal intensity: 321
[66]
  SPOT peptide array binding signal intensity: 573
[67]
  SPOT peptide array binding signal intensity: 5
[68]
  SPOT peptide array binding signal intensity: 131
[69]
  SPOT peptide array binding signal intensity: 4.75
[70]
  SPOT peptide array binding signal intensity: 287
[71]
  SPOT peptide array binding signal intensity: 79.5
[72]
  SPOT peptide array binding signal intensity: 43
[73]
  SPOT peptide array binding signal intensity: 6
[74]
  SPOT peptide array binding signal intensity: 47
